The nature of experiment [1]: NS1 protein of Zika virus - qHTS assay to identify small molecule inhibitors in human HEK 293 cells (AID 1347053). Further: nearly all actives have a fitted effect of over 55% in size. To be noted: HEK293 ZIKV MR766 infection, NS1 TR-FRET, 24 h; series mostly up to 46.1 µM. The method, boiled down: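 Readout was TR-FRET using paired anti-NS1 antibodies after 24 h infection of HEK 293 cells with ZIKV MR766 (MOI = 0.5). Compound preceded virus by 1 h; reduced signal reflects lower NS1 expression.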
(In general: Quantitative high-throughput screening tests each substance at several concentrations.)

Experiment [2] can be described thus: qHTS of pediatric cancer cell lines to identify multiple opportunities for drug repurposing: Primary screen for TC32 cells (AID 1347089). Further: nearly all actives have a fitted effect of over 60% in size. To be noted: TC32 Ewing sarcoma viability, CellTiter-Glo luminescence, 48 h; series mostly up to 45.8 µM. Put shortly:
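In the primary qHTS, MIPE compounds were tested at 11 concentrations (0.78 nM to 46 µM) and NPC compounds at 8 (0.59 nM to 46 µM) on TC32 cells for 48 h. CellTiter-Glo luminescence gave viability.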

The nature of experiment [3]: qHTS of pediatric cancer cell lines to identify multiple opportunities for drug repurposing: Primary screen for DAOY cells (AID 1347090). Further: nearly all actives have a fitted effect of over 55% in size. To be noted: DAOY medulloblastoma viability, CellTiter-Glo luminescence, 48 h; series mostly up to 46 µM. Put shortly:
(§1)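 Viability measured as metabolically active cells via CellTiter-Glo luminescence following 48 hours of compound exposure, 11-point dilutions in confirmatory testing. 500-1,000 cells/well plated 5 hours before dosing; controls were DMSO and 2.3 µM bortezomib.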

Experiment [4] can be described thus: qHTS of pediatric cancer cell lines to identify multiple opportunities for drug repurposing: Primary screen for SJ-GBM2 cells (AID 1347091). To be noted: SJ-GBM2 viability, CellTiter-Glo luminescence, 48 h; series mostly up to 46 µM. The method, boiled down:
as §1

A short description of experiment [5]: qHTS of pediatric cancer cell lines to identify multiple opportunities for drug repurposing: Primary screen for A673 cells (AID 1347092). Further: nearly all actives have a fitted effect of over 45% in size. To be noted: A673 Ewing sarcoma viability, CellTiter-Glo ATP luminescence, 48 h; series mostly up to 46 µM. Put shortly: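 48 h compound exposure, A673, 500-1,000 cells/well, 37 degrees C/5% CO2. MIPE: 11-point, 0.78 nM-46 µM; NPC: 8-point, 0.59 nM-46 µM (final). Readout CellTiter-Glo luminescence after 15 min RT.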

The nature of experiment [6]: qHTS of pediatric cancer cell lines to identify multiple opportunities for drug repurposing: Primary screen for SK-N-MC cells (AID 1347093). To be noted: SK-N-MC viability, CellTiter-Glo luminescence, 48 h; series mostly up to 46 µM. The method, boiled down:
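Metabolically active cells were quantified by ATP-dependent luminescence (CellTiter-Glo, 15 min at room temperature) following 48 h treatment. Cells had been plated at 500-1,000 per well and settled for 5 h beforehand.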

Molecules are shown by their SMILES. Inconclusive results are not listed. Calls of active or inactive are those of the source. The call rests on the fitted dose curve; in most records, active means well fitted curve in the direction sought with a large enough effect; inconclusive means small, poorly fitted or top-dose-only effect, or another doubt; inactive means no such curve, though single readings can be large; an effect the other way counts as inactive or inconclusive.
Potency means the concentration at half of the fitted maximal effect.

Take `C[C@@]12C[C@@]3(O)O[C@@H](O1)[C@]1(COC(=O)c4ccccc4)[C@@H]3C[C@@]12O[C@@H]1O[C@H](CO)[C@@H](O)[C@H](O)[C@@H]1O`: the Potency result in experiment [1], in experiment [2], in experiment [3], in experiment [4], in experiment [5] and in experiment [6] was “inactive” each time.
For `COC[C@H](NC(=O)c1cnc(C)s1)C(=O)N[C@@H](COC)C(=O)N[C@@H](Cc1ccccc1)C(=O)[C@@]1(C)CO1`, the Potency in experiment [1] is 1180 nM (active); in experiment [2], 587 nM (active); in experiment [3] it was 296 nM (active); in experiment [4], 66.2 nM (active); in experiment [5] it was 93.5 nM (active); in experiment [6], 29.6 nM (active).
For `Cc1ccc(O)c(C(CCN(C(C)C)C(C)C)c2ccccc2)c1` (stereo unspecified), the Potency result in experiment [1], in experiment [2], in experiment [3], in experiment [4] and in experiment [5] was “inactive” throughout.
`N#CC(=C(N)Sc1ccc(N)cc1)c1ccccc1C(F)(F)F`: the Potency entry in experiment [1], in experiment [2], in experiment [3], in experiment [4] and in experiment [5] was “inactive” each time.
`CNC(=O)Nc1ccc(-c2nc(N3CC4CCC(C3)O4)c3cnn(C4CCC5(CC4)OCCO5)c3n2)cc1`: the Potency in experiment [1] was 16600 nM (active); in experiment [2], 26.2 nM (active); in experiment [3], 29.6 nM (active); in experiment [4], 29.6 nM (active); in experiment [5] it was 372 nM (active); in experiment [6], 2.6 nM (active).
As for `C=C1C(=O)O[C@H]2[C@@H]1CCC(C)=CCC[C@@]1(C)O[C@@H]21`, the Potency in experiment [1] was 9350 nM (active); in experiment [2] it was 23400 nM (active); in experiment [3], 9350 nM (active); in experiment [4], 8330 nM (active); in experiment [5], 7430 nM (active); in experiment [6], 7430 nM (active).
With `O=C(C[C@@H]1CC=CCCC(=O)O[C@H](c2ccccc2)CNC1=O)NCc1ccc(Cl)cc1`, the Potency result in experiment [1], in experiment [2], in experiment [3], in experiment [4] and in experiment [5] was “inactive” in each case.
With `CCC[C@H]1C[C@H](C(=O)N[C@@H]([C@@H]2O[C@@H](SC)[C@@H](O)[C@@H](O)[C@@H]2O)[C@H](C)Cl)N(C)C1`, the Potency entry in experiment [1], in experiment [2], in experiment [3], in experiment [4] and in experiment [5] was “inactive” each time.
Take `C[C@H]1C[C@H]2[C@@H]3CCC4=CC(=O)C=C[C@]4(C)[C@@H]3C(=O)C[C@]2(C)[C@@]1(O)C(=O)CO`: the Potency entry in experiment [1], in experiment [2], in experiment [3], in experiment [4] and in experiment [5] was “inactive” throughout.
Regarding `NC[C@H]1O[C@H](O[C@H]2[C@@H](O)[C@@H](O[C@H]3O[C@H](CO)[C@@H](O)[C@H](N)[C@@H]3O)[C@H](N)C[C@@H]2N)[C@H](N)C[C@H]1O`, the Potency result in experiment [1], in experiment [2], in experiment [3], in experiment [4] and in experiment [5] was “inactive” each time.
With `CCOC(=O)C=C[C@H](C[C@@H]1CCNC1=O)NC(=O)[C@@H](CC(=O)[C@@H](NC(=O)c1cc(C)on1)C(C)C)Cc1ccc(F)cc1`, the Potency entry in experiment [1], in experiment [2], in experiment [3], in experiment [4] and in experiment [5] was “inactive” in each case.
Consider `Cc1ncc(-c2ccnc(Nc3ccc(S(C)(=O)=O)cc3)n2)n1C(C)C`, for which the Potency is 4690 nM (active) in experiment [1]; 13100 nM (active) in experiment [2]; 4690 nM (active) in experiment [3]; 1320 nM (active) in experiment [4]; 935 nM (active) in experiment [5]; 2350 nM (active) in experiment [6].
Consider `Cc1cnc(Nc2ccc(CN3CCOCC3)cc2)nc1Nc1cccc(S(=O)(=O)NC(C)(C)C)c1`, for which the Potency in experiment [1] is 33200 nM (active); in experiment [2], 9300 nM (active); in experiment [3], 4690 nM (active); in experiment [4] it was 2960 nM (active); in experiment [5] it was 2960 nM (active); in experiment [6], 833 nM (active).
On to `C=CC(=O)Nc1cccc(Nc2nc(NC3CCC(N(C)C)CC3)nc3c2ncn3C(C)C)c1` (stereo unspecified), for which the Potency is 11800 nM (active) in experiment [1]; 1470 nM (active) in experiment [2]; 3 nM (active) in experiment [3]; 235 nM (active) in experiment [4]; 11.8 nM (active) in experiment [5]; 4.2 nM (active) in experiment [6].
Take `C[C@H](O)[C@@H]1C(=O)N2C(C(=O)O)=C(S[C@@H]3CN[C@H](CNS(N)(=O)=O)C3)[C@@H](C)[C@@H]12`: the Potency entry in experiment [1], in experiment [2], in experiment [3], in experiment [4] and in experiment [5] was “inactive” each time.
Turning to `OCCN1C[C@H](O)[C@@H](O)[C@H](O)[C@@H]1CO`, the Potency entry in experiment [1], in experiment [2], in experiment [3], in experiment [4] and in experiment [6] was “inactive” in each case. Moreover, the Potency in experiment [5] was 9350 nM (active).
Regarding `CC(=O)NC(CS)C(=O)O` (stereo unspecified), the Potency entry in experiment [1], in experiment [2], in experiment [3], in experiment [4], in experiment [5] and in experiment [6] was “inactive” each time.
`COc1ccc(Nc2cc(-c3cnc(N)nc3)nc(N3CCOCC3)n2)cn1`: the Potency in experiment [1] was 16600 nM (active); in experiment [2] it was 4660 nM (active); in experiment [3] it was 4690 nM (active); in experiment [4] it was 4180 nM (active); in experiment [5] it was 5900 nM (active).
On to `CC(C=CC(=O)NO)=C[C@@H](C)C(=O)c1ccc(N(C)C)cc1`, for which the Potency entry in experiment [1] is “inactive”. The Potency was 2340 nM (active) in experiment [2], 1480 nM (active) in experiment [3], 1870 nM (active) in experiment [4] and 590 nM (active) in experiment [5].
Regarding `NS(=O)(=O)OC[C@@H]1C[C@@H](n2ccc3c(N[C@H]4CCc5ccccc54)ncnc32)C[C@H]1O`, the Potency result in experiment [1] was “inactive”. The Potency in experiment [2] is 1650 nM (active); in experiment [3], 590 nM (active); in experiment [4], 296 nM (active); in experiment [5], 148 nM (active).
Consider `CCCCC(=O)O[C@]1(C(=O)CO)[C@@H](C)C[C@H]2[C@@H]3CCC4=CC(=O)C=C[C@]4(C)[C@@]3(F)[C@@H](O)C[C@@]21C`, for which the Potency result in experiment [1], in experiment [2], in experiment [3], in experiment [4], in experiment [5] and in experiment [6] was “inactive” throughout.
For the compound `C#CCC(Cc1cnc2nc(N)nc(N)c2n1)c1ccc(C(=O)N[C@@H](CCC(=O)O)C(=O)O)cc1` (stereo partly specified), the Potency in experiment [1] was 132 nM (active); in experiment [2], 37 nM (active); in experiment [3] it was 118 nM (active); in experiment [4] it was 118 nM (active); in experiment [5] it was 29.6 nM (active); in experiment [6], 23.5 nM (active).

(Values after PubChem BioAssay (NCATS).)
